Article PMC7862700, “An all-to-all approach to the identification of sequence-specific readers for epigenetic DNA modifications on cytosine”

Legend:
Assay in all cases: DAPPL (digital affinity profiling via proximity ligation, sequencing); 10 mM Tris-HCl pH 7.5, 50 mM NaCl, 1 mM DTT, 4% glycerol, room temperature, 30 min; GST-TFs on glutathione beads, 16-mer random dsDNA library, 0.1% formaldehyde crosslink after washing; high values mean tight binding
[1] = molecular target: T1, FEV (Homo sapiens, UniProt Q99581 1-238); conditions: protein: recombinant; tags: N-terminal GST; dsDNA, one strand shown
T1 sequence: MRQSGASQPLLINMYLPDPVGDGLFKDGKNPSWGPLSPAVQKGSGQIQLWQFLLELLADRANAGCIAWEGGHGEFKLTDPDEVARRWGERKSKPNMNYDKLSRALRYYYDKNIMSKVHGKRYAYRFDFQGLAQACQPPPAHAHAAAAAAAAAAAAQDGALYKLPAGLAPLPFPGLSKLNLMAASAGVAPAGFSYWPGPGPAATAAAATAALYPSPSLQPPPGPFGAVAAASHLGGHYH
Outline: (§1)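 In yeast, human transcription factors were expressed with a GST fusion, then pulled down on glutathione beads and given DNA barcodes. Pooled with a tag-only sample, they were exposed to 200 nmole of a 16-mer random double-stranded DNA library (Tris/NaCl/DTT/glycerol buffer, room temperature, 30 min), washed, crosslinked with 0.1% formaldehyde, proximity-ligated using BsaI/T4 ligase for 1 h at 37 °C, PCR-amplified and read on an Illumina NextSeq500. Each hexamer's frequency of reads for a factor, divided by the matching frequency for the tag-only sample, gives the binding signal.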

[2] = molecular target: ETV5 (Homo sapiens, UniProt P41161 1-510); conditions: protein: recombinant; tags: N-terminal GST; dsDNA, one strand shown
Sequence of ETV5 (P41161 whole entry): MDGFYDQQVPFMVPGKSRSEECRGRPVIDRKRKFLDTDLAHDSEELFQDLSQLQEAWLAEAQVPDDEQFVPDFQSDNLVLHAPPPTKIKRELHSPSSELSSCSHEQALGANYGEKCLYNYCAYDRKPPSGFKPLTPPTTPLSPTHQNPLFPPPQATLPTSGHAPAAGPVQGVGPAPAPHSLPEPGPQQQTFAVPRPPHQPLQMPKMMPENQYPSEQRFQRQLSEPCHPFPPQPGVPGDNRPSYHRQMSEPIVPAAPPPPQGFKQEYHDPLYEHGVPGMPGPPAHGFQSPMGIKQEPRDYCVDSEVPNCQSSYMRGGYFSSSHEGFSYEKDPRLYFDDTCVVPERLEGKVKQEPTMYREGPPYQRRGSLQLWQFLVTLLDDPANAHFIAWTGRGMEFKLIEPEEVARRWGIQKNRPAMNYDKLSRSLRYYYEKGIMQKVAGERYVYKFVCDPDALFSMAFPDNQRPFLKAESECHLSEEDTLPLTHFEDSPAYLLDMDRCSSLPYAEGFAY
Outline: as §1

[3] = molecular target: HSF1 (Homo sapiens, UniProt Q00613 1-529); conditions: protein: recombinant; tags: N-terminal GST; chain copies: 3; dsDNA, one strand shown
Sequence of HSF1 (Q00613 whole entry): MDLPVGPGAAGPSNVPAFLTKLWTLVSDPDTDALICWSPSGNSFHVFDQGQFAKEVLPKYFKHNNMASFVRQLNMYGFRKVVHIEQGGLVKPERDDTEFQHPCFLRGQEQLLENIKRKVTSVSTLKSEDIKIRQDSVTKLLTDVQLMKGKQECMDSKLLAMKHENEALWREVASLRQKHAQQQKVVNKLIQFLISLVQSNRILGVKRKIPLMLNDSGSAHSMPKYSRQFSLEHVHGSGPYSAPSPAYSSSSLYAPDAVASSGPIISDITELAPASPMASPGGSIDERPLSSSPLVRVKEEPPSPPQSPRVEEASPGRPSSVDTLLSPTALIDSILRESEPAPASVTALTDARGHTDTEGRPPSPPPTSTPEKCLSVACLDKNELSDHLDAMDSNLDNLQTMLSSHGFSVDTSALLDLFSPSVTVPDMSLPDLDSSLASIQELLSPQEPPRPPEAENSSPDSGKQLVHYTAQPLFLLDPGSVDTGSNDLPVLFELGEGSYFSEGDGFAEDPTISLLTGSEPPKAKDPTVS
Outline: as §1

[4] = molecular target: T2, SPIC (Homo sapiens, UniProt Q8N5J4 1-248); conditions: protein: recombinant; tags: N-terminal GST; dsDNA, one strand shown
T2 sequence: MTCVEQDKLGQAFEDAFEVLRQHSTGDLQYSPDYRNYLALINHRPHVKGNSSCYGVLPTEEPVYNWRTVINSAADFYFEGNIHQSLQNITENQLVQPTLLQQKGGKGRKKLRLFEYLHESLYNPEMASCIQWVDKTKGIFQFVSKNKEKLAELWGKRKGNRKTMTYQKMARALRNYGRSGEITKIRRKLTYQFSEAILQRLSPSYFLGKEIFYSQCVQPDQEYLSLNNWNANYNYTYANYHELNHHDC
Outline: as §1

[5] = molecular target: ELF4 (Homo sapiens, UniProt Q99607 1-663); conditions: protein: recombinant; tags: N-terminal GST; dsDNA, one strand shown
Sequence of ELF4 (Q99607 whole entry): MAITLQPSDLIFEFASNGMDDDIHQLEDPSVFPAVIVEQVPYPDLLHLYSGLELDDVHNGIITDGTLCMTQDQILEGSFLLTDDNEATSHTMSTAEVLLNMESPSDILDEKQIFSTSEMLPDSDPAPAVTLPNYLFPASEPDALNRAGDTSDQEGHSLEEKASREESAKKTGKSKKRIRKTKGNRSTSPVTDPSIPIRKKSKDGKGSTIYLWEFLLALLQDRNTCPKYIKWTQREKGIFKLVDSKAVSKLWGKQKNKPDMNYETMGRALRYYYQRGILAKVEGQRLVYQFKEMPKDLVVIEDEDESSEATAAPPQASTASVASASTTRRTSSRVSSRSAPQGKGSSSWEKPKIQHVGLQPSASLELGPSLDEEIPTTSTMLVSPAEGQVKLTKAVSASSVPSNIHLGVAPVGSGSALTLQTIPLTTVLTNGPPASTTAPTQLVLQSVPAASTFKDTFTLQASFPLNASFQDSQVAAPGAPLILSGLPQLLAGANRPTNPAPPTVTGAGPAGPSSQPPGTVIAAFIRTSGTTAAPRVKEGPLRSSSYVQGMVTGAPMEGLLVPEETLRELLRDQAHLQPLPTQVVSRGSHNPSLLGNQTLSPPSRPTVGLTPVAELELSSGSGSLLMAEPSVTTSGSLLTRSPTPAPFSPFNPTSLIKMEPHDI
Outline: as §1

[6] = molecular target: T3, ELK4 (Homo sapiens, UniProt P28324-2 1-405); conditions: protein: recombinant; tags: N-terminal GST; dsDNA, one strand shown
T3 sequence: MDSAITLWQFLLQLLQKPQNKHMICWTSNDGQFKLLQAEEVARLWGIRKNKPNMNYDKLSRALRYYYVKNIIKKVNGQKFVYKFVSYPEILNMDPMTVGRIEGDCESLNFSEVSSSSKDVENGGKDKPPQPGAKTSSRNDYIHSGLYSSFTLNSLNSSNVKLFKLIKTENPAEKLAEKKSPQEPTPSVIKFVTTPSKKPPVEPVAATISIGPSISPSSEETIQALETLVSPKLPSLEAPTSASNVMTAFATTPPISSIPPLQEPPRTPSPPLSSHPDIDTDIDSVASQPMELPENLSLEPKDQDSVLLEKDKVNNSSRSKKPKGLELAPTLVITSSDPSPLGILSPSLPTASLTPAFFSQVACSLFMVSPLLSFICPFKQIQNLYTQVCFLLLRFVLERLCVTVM
Outline: as §1

[7] = molecular target: T4, ETV2 (Homo sapiens, UniProt O00321 1-342); conditions: protein: recombinant; tags: N-terminal GST; dsDNA, one strand shown
T4 sequence: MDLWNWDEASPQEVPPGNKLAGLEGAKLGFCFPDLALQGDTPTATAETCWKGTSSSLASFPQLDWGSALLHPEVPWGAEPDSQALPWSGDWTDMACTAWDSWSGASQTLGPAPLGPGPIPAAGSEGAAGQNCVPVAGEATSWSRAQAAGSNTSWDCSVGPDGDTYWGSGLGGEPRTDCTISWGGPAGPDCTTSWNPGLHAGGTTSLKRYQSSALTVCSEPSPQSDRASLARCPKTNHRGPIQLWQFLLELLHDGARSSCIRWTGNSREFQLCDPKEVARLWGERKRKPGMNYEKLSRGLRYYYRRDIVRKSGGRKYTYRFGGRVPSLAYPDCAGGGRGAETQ
Outline: as §1

[8] = molecular target: T5, ELF3 (Homo sapiens, UniProt P78545 1-371); conditions: protein: recombinant; tags: N-terminal GST; dsDNA, one strand shown
T5 sequence: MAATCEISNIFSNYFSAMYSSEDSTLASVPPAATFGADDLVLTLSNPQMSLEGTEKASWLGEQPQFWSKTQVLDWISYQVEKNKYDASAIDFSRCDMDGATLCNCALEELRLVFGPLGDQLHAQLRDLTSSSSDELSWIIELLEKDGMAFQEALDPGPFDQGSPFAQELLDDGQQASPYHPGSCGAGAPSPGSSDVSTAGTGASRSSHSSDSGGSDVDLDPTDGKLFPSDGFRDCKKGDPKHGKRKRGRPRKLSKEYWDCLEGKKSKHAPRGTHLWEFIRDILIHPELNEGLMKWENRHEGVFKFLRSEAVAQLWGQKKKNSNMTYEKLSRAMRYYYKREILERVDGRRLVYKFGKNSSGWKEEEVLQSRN
Outline: as §1

[9] = molecular target: CRX (Homo sapiens, UniProt O43186 1-299); conditions: protein: recombinant; tags: N-terminal GST; dsDNA, one strand shown
Sequence of CRX (O43186 whole entry): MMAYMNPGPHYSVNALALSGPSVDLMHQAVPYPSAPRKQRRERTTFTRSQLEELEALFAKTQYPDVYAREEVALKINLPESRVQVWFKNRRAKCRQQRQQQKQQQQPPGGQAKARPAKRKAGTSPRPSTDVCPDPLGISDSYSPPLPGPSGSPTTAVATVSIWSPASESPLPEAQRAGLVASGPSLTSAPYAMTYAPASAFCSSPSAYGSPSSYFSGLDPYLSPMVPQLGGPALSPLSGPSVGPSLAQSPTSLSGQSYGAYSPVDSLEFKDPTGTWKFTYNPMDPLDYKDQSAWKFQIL
Outline: as §1

[10] = molecular target: ETV1 (Homo sapiens, UniProt P50549 1-477); conditions: protein: recombinant; tags: N-terminal GST; dsDNA, one strand shown
Sequence of ETV1 (P50549 whole entry): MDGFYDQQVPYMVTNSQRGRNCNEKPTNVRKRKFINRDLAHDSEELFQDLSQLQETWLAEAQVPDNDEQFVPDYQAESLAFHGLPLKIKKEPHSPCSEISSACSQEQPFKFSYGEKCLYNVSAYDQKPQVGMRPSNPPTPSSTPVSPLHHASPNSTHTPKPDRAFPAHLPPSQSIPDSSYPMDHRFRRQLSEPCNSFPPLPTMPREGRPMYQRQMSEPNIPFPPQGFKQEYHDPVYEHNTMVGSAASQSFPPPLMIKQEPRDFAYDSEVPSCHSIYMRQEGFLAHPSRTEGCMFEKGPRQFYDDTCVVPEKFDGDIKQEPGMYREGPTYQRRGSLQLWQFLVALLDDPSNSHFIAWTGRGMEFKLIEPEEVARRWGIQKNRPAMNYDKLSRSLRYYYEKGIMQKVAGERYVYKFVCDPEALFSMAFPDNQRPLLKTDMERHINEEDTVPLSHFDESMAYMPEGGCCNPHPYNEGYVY
Outline: as §1

[11] = molecular target: T6, ERF (Homo sapiens, UniProt P50548 1-548); conditions: protein: recombinant; tags: N-terminal GST; dsDNA, one strand shown
T6 sequence: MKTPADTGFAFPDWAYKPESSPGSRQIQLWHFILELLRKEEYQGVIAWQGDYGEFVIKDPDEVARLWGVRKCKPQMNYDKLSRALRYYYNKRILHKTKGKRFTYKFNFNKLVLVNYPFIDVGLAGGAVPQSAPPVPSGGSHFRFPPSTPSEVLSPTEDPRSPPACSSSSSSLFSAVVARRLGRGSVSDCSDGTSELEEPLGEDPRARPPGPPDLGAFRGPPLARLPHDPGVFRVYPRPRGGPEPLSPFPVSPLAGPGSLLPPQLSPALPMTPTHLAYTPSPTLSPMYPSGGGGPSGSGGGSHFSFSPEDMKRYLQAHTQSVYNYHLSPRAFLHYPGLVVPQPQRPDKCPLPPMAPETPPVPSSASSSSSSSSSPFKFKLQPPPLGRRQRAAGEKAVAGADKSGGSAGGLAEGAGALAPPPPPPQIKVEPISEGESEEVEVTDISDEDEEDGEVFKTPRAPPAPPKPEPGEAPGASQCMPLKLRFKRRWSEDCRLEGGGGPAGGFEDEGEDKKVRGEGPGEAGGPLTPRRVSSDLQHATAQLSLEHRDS
Outline: as §1

[12] = molecular target: T7, ETV3L (Homo sapiens, UniProt Q6ZN32 1-361); conditions: protein: recombinant; tags: N-terminal GST; dsDNA, one strand shown
T7 sequence: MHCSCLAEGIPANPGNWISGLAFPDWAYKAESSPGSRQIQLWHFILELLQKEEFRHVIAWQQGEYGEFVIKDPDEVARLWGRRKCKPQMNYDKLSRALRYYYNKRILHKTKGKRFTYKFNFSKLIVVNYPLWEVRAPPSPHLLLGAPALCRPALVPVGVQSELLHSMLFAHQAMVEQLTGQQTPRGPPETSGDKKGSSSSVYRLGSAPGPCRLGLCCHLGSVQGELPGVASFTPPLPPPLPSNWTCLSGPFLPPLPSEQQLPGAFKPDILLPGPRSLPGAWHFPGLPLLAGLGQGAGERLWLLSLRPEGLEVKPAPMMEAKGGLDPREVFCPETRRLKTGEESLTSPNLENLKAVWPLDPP
Outline: as §1

[13] = molecular target: T8, ETS2 (Homo sapiens, UniProt P15036 1-469); conditions: protein: recombinant; tags: N-terminal GST; dsDNA, one strand shown
T8 sequence: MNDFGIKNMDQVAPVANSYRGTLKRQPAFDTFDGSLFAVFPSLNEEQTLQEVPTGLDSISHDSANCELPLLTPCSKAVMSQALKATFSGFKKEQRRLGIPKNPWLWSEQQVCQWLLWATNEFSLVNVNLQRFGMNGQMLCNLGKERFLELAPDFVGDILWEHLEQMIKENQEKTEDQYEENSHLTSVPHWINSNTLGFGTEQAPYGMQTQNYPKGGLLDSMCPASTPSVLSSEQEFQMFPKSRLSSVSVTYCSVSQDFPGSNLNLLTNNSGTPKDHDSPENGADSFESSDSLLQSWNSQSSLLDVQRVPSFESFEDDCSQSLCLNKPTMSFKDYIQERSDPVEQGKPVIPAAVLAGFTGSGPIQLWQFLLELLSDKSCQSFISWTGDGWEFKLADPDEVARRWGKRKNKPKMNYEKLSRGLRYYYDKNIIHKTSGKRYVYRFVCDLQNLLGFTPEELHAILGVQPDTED
Outline: as §1

[14] = molecular target: T9, SPDEF (Homo sapiens, UniProt O95238 1-335); conditions: protein: recombinant; tags: N-terminal GST; dsDNA, one strand shown
T9 sequence: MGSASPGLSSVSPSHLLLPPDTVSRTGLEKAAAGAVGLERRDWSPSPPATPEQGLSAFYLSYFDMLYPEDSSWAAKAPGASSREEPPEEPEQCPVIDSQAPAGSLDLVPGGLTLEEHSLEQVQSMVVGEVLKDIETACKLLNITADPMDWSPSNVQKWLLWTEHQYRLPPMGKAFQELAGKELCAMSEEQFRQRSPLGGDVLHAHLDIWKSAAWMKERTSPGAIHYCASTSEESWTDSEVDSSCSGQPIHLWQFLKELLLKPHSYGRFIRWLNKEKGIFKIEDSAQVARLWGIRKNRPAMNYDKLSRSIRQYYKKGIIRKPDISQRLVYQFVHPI
Outline: as §1

[15] = molecular target: T10, ETV7 (Homo sapiens, UniProt Q9Y603 1-341); conditions: protein: recombinant; tags: N-terminal GST; dsDNA, one strand shown
T10 sequence: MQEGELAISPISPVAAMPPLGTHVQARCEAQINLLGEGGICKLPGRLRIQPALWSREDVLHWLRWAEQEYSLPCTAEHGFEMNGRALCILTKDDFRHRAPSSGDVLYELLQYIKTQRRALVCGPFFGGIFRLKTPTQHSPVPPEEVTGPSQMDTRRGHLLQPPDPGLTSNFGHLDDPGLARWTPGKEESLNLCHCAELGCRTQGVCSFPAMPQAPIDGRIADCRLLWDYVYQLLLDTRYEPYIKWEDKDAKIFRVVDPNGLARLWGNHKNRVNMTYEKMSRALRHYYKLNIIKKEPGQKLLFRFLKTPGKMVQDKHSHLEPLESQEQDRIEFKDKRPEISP
Outline: as §1

[16] = molecular target: T11, ELF5 (Homo sapiens, UniProt Q9UKW6-2 1-255); conditions: protein: recombinant; tags: N-terminal GST; dsDNA, one strand shown
T11 sequence: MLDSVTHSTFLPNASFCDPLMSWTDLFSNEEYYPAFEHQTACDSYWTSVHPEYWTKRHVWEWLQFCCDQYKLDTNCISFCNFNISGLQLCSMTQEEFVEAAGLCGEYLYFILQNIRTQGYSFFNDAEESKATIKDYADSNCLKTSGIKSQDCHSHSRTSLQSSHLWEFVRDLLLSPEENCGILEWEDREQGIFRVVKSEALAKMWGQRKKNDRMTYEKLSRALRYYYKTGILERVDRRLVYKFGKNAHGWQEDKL
Outline: as §1

[17] = molecular target: T12, ETV3 (Homo sapiens, UniProt P41162-2 1-143); conditions: protein: recombinant; tags: N-terminal GST; dsDNA, one strand shown
T12 sequence: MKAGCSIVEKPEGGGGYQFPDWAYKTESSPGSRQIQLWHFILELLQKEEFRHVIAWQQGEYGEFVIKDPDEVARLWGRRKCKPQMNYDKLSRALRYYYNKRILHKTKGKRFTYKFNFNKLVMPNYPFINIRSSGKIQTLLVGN
Outline: as §1

[18] = molecular target: ETV6 (Homo sapiens, UniProt P41212 1-452); conditions: protein: recombinant; tags: N-terminal GST; dsDNA, one strand shown
Sequence of ETV6 (P41212 whole entry): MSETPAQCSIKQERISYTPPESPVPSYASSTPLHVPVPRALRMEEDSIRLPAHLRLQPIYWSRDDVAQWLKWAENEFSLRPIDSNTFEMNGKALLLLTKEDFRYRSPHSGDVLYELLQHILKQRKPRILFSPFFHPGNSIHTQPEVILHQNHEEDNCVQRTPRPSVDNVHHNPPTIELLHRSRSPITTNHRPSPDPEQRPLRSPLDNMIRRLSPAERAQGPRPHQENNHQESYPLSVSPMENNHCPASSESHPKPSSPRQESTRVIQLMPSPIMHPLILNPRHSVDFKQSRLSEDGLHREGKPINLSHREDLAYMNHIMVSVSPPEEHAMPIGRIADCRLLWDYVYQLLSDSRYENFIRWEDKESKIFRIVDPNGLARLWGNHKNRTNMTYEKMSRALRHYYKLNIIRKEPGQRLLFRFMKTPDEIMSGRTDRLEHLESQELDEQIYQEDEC
Outline: as §1

## TGTTTG
[1]
  binding signal: 1.21 fold enrichment (6-mer frequency, TF over GST control)
[2]
  binding signal: 1.23 fold enrichment (6-mer frequency, TF over GST control)
[3]
  binding signal: 1.06 fold enrichment (6-mer frequency, TF over GST control)
[4]
  binding signal: 1.29 fold enrichment (6-mer frequency, TF over GST control)
[5]
  binding signal: 1.36 fold enrichment (6-mer frequency, TF over GST control)
[6]
  binding signal: 1.38 fold enrichment (6-mer frequency, TF over GST control)
[7]
  binding signal: 1.14 fold enrichment (6-mer frequency, TF over GST control)
[8]
  binding signal: 1.46 fold enrichment (6-mer frequency, TF over GST control)
[9]
  binding signal: 1.08 fold enrichment (6-mer frequency, TF over GST control)
[10]
  binding signal: 1.38 fold enrichment (6-mer frequency, TF over GST control)
[11]
  binding signal: 1.4 fold enrichment (6-mer frequency, TF over GST control)
[12]
  binding signal: 1.35 fold enrichment (6-mer frequency, TF over GST control)
[13]
  binding signal: 1.32 fold enrichment (6-mer frequency, TF over GST control)
[14]
  binding signal: 1.25 fold enrichment (6-mer frequency, TF over GST control)
[15]
  binding signal: 1.39 fold enrichment (6-mer frequency, TF over GST control)
[16]
  binding signal: 1.29 fold enrichment (6-mer frequency, TF over GST control)
[17]
  binding signal: 1.35 fold enrichment (6-mer frequency, TF over GST control)
[18]
  binding signal: 1.41 fold enrichment (6-mer frequency, TF over GST control)
